# Screening data as filed in PubChem.
# An excerpt weighted towards active compounds, which were near 15% of everything screened.
# DT40 TDP1 no CPT – qHTS for Inhibitors of human tyrosyl-DNA phosphodiesterase 1 (TDP1): qHTS in cells in absence of CPT; AID 686978, 2013; DT40 Tdp1-/- hTDP1 cells, no CPT, ATP luminescence, 48 h; hit rate 15% among 420,000; Potency, µM (doses to about 46.2 µM), for the others: at the highest dose activity change, negative = growth inhibition, most hits filed as inhibitors; further: nearly all actives have a fitted effect of over 55% in size
#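 Chicken DT40 Tdp1-/- cells stably complemented with human TDP1 were seeded at 400 cells/well with DMSO in place of 20 nM camptothecin. After compound pinning, cells grew at least 48 hr at 37 °C; viability read by CellTiter-Glo luminescence.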
# DT40 TDP1 CPT – DT40-hTDP1 cell growth loss with CPT; chicken DT40 Tdp1-/-;hTDP1 cells + 20 nM CPT, ATP luminescence, 48 h; Potency, µM (doses to about 46.2 µM), without a hit: top-dose activity change, negative = growth inhibition, usual class: inhibitors; hit rate 12% among 420,000; AID 686979; further: nearly all actives have a fitted effect of over 55% in size
#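 Chicken DT40 Tdp1-/- cells complemented with human TDP1, 400 cells/well, exposed to compounds plus 20 nM camptothecin for at least 48 h at 37 C; viability read as ATP content by CellTiter-Glo luminescence.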
# ELG1 DNA repair – blocks ELG1-dependent DNA repair in HEK293T cells | hit rate 2.3% among 330,000 | Potency, µM (highest dose often 46.1 µM), without a hit: at the highest dose activity change, negative = inhibition, actives largely listed as inhibitors | HEK293T ELG1-luciferase reporter, luminescence, 16 h; DNA damage induced by 5-fluorouridine; further: nearly all actives have a fitted effect of over 55% in size
#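 HEK293T cells expressing luciferase-tagged ELG1 (2,000/well) received 5-Fluorouridine plus compound or DMSO for 16 hr at 37 °C. Luciferase was read by ONE-Glo luminescence after 30 min at room temperature.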
# RORg inh – inhibitors of mouse ROR gamma transcriptional activity. AID 2551. hit rate 5.4% among 310,000. P51450. Drosophila S2 Gal4-RORgamma UAS-luciferase reporter, 20 h. Potency, µM (titrated, usually from 53.6 µM), for the others: at the highest dose activity change, negative = inhibition, usual class: inhibitors; further: nearly all actives have a fitted effect of over 60% in size
#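 In this cell-based reporter format, copper sulfate (700 uM final) drives Gal4–ROR gamma fusion expression from a metallothionein promoter in Drosophila Schneider cells; compounds preincubated 1 hr, reporter read after 20 hr at ambient temperature.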
# Gal4-VP16 FLuc – counter-screen for ROR gamma inhibitors: Gal4-VP16 reporter; Drosophila S2 Gal4-VP16 UAS-luciferase, luminescence, 20 h; Potency, µM (top dose mostly 53.6 µM), without a hit: top-dose activity, negative = inhibition, hits mostly inhibitors; hit rate 3.5% among 310,000;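 further: Gal4-VP16 expression switched on by copper sulfate through the metallothionein promoter; nearly all actives have a fitted effect of over 50% in size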
# ALOX12 inh – inhibitors of human 12S-lipoxygenase ALOX12. P18054. purified 12hLO, xylenol orange hydroperoxide absorbance. Potency, µM (titrated, usually from 108 µM), without a hit: at the highest dose activity change, negative = inhibition, hits mostly inhibitors. hit rate 1.1% among 580,000
# Target sequence (P18054 whole entry, looked up): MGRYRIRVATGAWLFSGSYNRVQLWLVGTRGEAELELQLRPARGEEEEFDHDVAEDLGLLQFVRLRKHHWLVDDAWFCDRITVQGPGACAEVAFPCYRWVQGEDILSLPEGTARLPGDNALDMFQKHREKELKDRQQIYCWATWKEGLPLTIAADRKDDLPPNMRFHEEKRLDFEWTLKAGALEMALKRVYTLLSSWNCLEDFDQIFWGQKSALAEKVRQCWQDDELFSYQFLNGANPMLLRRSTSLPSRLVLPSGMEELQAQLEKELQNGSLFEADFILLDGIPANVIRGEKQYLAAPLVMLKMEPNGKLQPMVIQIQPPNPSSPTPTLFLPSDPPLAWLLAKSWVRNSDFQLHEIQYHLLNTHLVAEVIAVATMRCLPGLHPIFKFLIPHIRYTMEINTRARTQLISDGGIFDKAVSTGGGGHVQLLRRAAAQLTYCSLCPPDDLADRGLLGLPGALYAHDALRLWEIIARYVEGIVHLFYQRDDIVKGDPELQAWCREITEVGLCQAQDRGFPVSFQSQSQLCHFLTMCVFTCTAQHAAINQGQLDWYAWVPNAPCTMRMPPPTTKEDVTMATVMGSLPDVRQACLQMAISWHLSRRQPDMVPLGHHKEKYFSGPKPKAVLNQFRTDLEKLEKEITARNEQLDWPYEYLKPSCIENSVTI
#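 Purified human 12hLO (150 nM final) in 25 mM Hepes, 0.01% Triton X-100, pH 7.0 was preincubated 15 min at room temperature with compound. Then 40 uM arachidonic acid was added, 30 min. Hydroperoxide was read by Fe-XO absorbance ratio 573/405 nm.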
# Active calls of the source: *; ? = inconclusive; / = no result given; [ ] = another dose, or the depositor's remark. The call rests on the fitted dose curve; in most records, active means well fitted curve in the direction sought with a large enough effect; inconclusive means small, poorly fitted or top-dose-only effect, or another doubt; inactive means no such curve, though single readings can be large; an effect the other way counts as inactive or inconclusive. On the % scale 0 is the no-effect control and ±100 the full control effect; potency means the concentration at half of the fitted maximal effect.
SMILES,DT40 TDP1 no CPT,DT40 TDP1 CPT,ELG1 DNA repair,RORg inh,Gal4-VP16 FLuc,ALOX12 inh
CC(C)C[C@@H](CO)N(Cc1ccccc1)S(=O)(=O)N(Cc1ccccc1)[C@H](CO)CC(C)C,13µM*,13µM*,?,/,/,/
CSCCC(NS(=O)(=O)c1cccc(C(F)(F)F)c1)C(=O)N(C)Cc1ccc2c(c1)OCCO2 (centres undefined),?,?,-11.1%,11.6%,-3.7%,?
CCN(CC)c1ccc(/C=N/NC(=O)c2ccc(Br)o2)cc1,?,?,?,?,?,4.2%
Cc1nn(-c2ccccc2)c(C)c1/C=N/n1c(-c2ccc(Cl)cc2)n[nH]c1=S,16.4µM*,?,-9.8%,12.6µM*,8.91µM*,?
CN(C(=O)c1cc2n(n1)C(C(F)(F)F)CC(c1ccco1)N2)c1ccc(OC(F)(F)F)cc1 (centres undefined),-13.7%,?,-11.5%,?,17.8µM*,0.0%
Cc1ccc(-c2nnc(C3CN(C(=O)c4ccc(Cl)s4)CC34CCOCC4)o2)cc1 (centres undefined),/,/,/,/,/,16.5%
C=CCOC(=O)C1=C(C)NC(SCC)=C(C#N)C1c1ccc(Cl)cc1 (centres undefined),0.517µM*,0.731µM*,?,28.9%,-1.8%,-22.1%
CCOC(=O)C1=C(C)N(CC)C(=S)NC1c1ccccc1OC(F)F (centres undefined),-8.6%,28.0%,?,2µM*,?,-14.6%
COc1ccc(F)c(F)c1C(=O)c1cnc(NC2CCN(S(C)(=O)=O)CC2)nc1N,/,/,/,/,/,-2.3%[57.4 µM]
CCCCS(=O)(=O)c1oc(-c2cccs2)nc1S(=O)(=O)c1ccc(F)cc1,0.581µM*,0.82µM*,/,/,/,-13.9%
O=C(Nc1cccc(F)c1)Nc1ccccn1,-0.7%,-15.9%,?,?,29.2%,?
CCOc1ccc(Cl)cc1-c1cc(C(=O)Nc2cc(OC)c(OC)c(OC)c2)[nH]n1,16.4µM*,20.6µM*,/,/,/,14.2%
CCOC(=O)N1CCN(S(=O)(=O)Cc2ccccc2)CC1,5.4%,1.7%,-2.1%,8.4%,-0.3%,117.1%
COCCCN1CCCC2(CCN(C(=O)NCc3cccc(F)c3)C2)C1=O (centres undefined),/,/,/,/,/,18.0%
COc1ccc(CNC(=S)Nc2cccc(Cl)c2)cc1,?,?,/,/,/,0.0%
COc1ccc(C(=O)N2[C@@H](C(C)C)COc3cc(Br)ccc3S2(=O)=O)cc1,?,18.4µM*,/,/,/,0.9%
CN(C(=O)CN1C(=O)C(c2ccccc2)=NC12CCCC2)c1ccccc1,/,/,/,/,/,36.0%
C[C@H](CO)N1C[C@H](C)[C@@H](CN(C)C(=O)NC2CCCCC2)Oc2c(NC(=O)CCC(F)(F)F)cccc2C1=O,-19.9%,?,-6.5%,/,/,-2.3%
COc1ccccc1C(=O)N1CCCN(c2cc(-c3ccc(Br)cc3)[nH]n2)CC1,/,/,/,/,/,-9.6%
CCc1cccc(N2C(=O)CS(=O)(=O)C23C(=O)N(Cc2ccc(F)cc2)c2ccc(C)cc23)c1 (centres undefined),23.1µM*,?,/,/,/,-17.2%
CC(C)Sc1nnc2n(CCc3ccccc3)c(=O)c3c4c(sc3n12)COC(C)(C)C4,20.6µM*,23.1µM*,/,/,/,/
CC(C)CN(CC(C)C)C(=O)CCS(=O)(=O)c1cc2c(cc1Cl)NC(=O)CO2,/,/,/,/,/,8.6%
CCCCCCn1c2c(c(=N)c3c1CCC3)CCC2,0.259µM*,0.411µM*,?,11.2µM*,11.2µM*,-9.7%
CC1(C(=O)Nc2ccc(Cl)c(Cl)c2)CCN1Cc1cc2ccccc2o1 (centres undefined),-23.5%,-14.1%,/,/,/,-0.6%
Cc1cc2c(n1-c1ccc(C(=O)NCc3ccccc3Cl)cc1)CCCC2,18.4µM*,23.1µM*,/,/,/,-4.2%
SMILES,DT40 TDP1 no CPT,DT40 TDP1 CPT,ELG1 DNA repair,RORg inh,Gal4-VP16 FLuc,ALOX12 inh
O=S(=O)(N(Cc1ccccc1)[C@H](CO)Cc1ccccc1)N(Cc1ccccc1)[C@H](CO)Cc1ccccc1,?,?,14.4%,/,/,5.0%
O=C1CCN(CCc2ccccc2)CCN1C(CSc1ccc(Br)cc1)Cc1ccccc1 (centres undefined),/,/,/,?,4.2%,/
O=C(N/N=C/c1cccs1)C1COc2ccccc2O1 (centres undefined),16.4µM*,?,4.1%,?,?,1.7%
O=C(Nc1nc2ccccc2s1)c1cnccn1,?,?,?,3.16µM*,5.01µM*,16.8%
O=C(CSc1ccccc1F)NC(=O)C1CCCCC1,/,/,/,/,/,26.0%
COc1cc(/C=N/N=C(/N)c2nonc2N)cc(Br)c1OCc1ccccc1C,?,?,6.7%,?,?,60.1%
CN(C)c1ccc(/C=N/n2c(-c3ccccc3Br)n[nH]c2=S)cc1,-24.3%,13.5%,13.0%,3.55µM*,3.8%,0.0%
CCc1ccccc1NC(=S)N=Nc1c(O)n(C)c2ccc(S(=O)(=O)N3CCOCC3)cc12,5.8µM*,5.17µM*,?,1.12µM*,4.47µM*,1.1%
COc1ccc(C)cc1-n1nnnc1SCC(=O)Nc1cc(C)on1,?,?,?,?,-1.5%,-8.6%
CC1CCCCC12CCc1cc3c4c(c(=O)oc3cc1O2)CCCC4 (centres undefined),/,/,/,/,/,-7.9%
CCCn1nccc1S(=O)(=O)N[C@@H]1CCOC[C@H]1Oc1ccccn1,/,/,/,/,/,53.8%
O=C1CCN(S(=O)(=O)c2ccccc2)CCCC(C(=O)NCCc2cccnc2)CCN1 (centres undefined),/,/,/,/,/,13.5%
Oc1c(Br)cc(Br)cc1/C=N/n1c(-c2ccccc2)n[nH]c1=S,-6.7%,0.7%,-21.8%,?,?,?
O=C(NC1CCCCCC1)C1CCN(S(=O)(=O)c2ccccc2)CC1,-29.1%,-4.4%,1.6%,-15.6%,1.4%,0.0%
O=C(NC12CC3CC(CC(C3)C1)C2)c1ccc(Cl)c([N+](=O)[O-])c1,/,/,/,/,/,-3.3%
CCOC(=O)C(Oc1ccc2c(-c3ccc(OC)cc3)cc(=O)oc2c1C)c1ccccc1 (centres undefined),?,16.4µM*,-15.4%,-0.7%,3.8%,-9.5%
CCN1CCN(C(=S)NC(=O)c2cccc(Br)c2)CC1,?,?,-16.7%,/,/,?
COc1ccccc1CNC(=O)C1CCN(Cc2cc3ccccc3n2Cc2cccc(C)c2)CC1,18.4µM*,13µM*,/,/,/,-29.7%
COc1cccc(Oc2cn[nH]c2-c2ccc(O)cc2O)c1,?,9.2µM*,?,?,?,?
O=C(Nc1ccc2nn(-c3ccccc3)nc2c1)c1cc2ccccc2o1,14.6µM*,?,/,/,/,-5.7%
CC(=O)O[C@@]12CO[C@H]1C[C@H](O)[C@@]1(C)C(=O)[C@H](O)C3=C(C)[C@@H](OC(=O)C(O)[C@@H](NC(=O)OC(C)(C)C)c4ccccc4)C[C@@](O)([C@@H](OC(=O)c4ccccc4)[C@@H]21)C3(C)C (some centres undefined),/,/,/,/,/,37.9%[57.4 µM]
COc1ccc(CCNC(=O)c2ccc(Br)o2)cc1Br,?,23.1µM*,/,/,/,?
COc1ccc(N2CCN(C(=O)CSc3nc(-c4ccc(C(C)C)cc4)no3)CC2)cc1,11.6µM*,18.4µM*,/,/,/,?
